# The list is not random: actives were taken first. Their share in the collection is about 6%.
# DRD3 agonist = D3 dopamine receptor (human) agonism; P35462; D3R DiscoveRx beta-arrestin cells, luminescence, 90 min; max activation, %; 410,000 tested, 0.58% active; AID 652048; in the data active = max activation above about 30%; note: 0% is about no effect
#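 Agonist mode: compounds and dopamine controls were applied to plated cells for 90 min at 37 degrees C after an overnight attachment at 1500 cells/well. Luminescent read-out followed 30 - 60 minutes at room temperature with DiscoveRx detection reagent.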
# D1 antagonist = blocks dopamine activation of the human D1 receptor; HEK293 TREx D1 cells, calcium flux, dopamine EC80; stronger effect = lower value; activity change, negative = inhibition, % at 10 µM; 360,000 tested, 3.2% active; in the data active = activity change below about -30%; note: % is set by controls: 0 for no effect and ±100 for the full control effect
# Target sequence (P21728 whole entry, looked up): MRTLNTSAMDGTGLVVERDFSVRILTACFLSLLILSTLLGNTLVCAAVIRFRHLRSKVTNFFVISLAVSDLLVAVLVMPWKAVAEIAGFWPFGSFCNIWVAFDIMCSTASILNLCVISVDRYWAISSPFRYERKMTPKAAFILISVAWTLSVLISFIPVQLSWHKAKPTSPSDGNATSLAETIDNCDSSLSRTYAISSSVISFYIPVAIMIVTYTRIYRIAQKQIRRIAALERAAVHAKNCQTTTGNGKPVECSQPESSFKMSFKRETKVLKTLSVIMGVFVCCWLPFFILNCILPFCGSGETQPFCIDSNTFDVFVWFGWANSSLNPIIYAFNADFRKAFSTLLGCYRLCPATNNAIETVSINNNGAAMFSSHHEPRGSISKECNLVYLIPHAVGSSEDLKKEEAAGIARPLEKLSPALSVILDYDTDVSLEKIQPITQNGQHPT
#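 Allosteric or orthosteric antagonism assessed as attenuation of the calcium response to EC80 dopamine, added 180 s after compound, in induced HEK293 Trex D1 cells loaded with no-wash calcium dye.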
# D3 antag = blocks the human D3 dopamine receptor. P35462. D3R cells, DiscoveRx beta-arrestin luminescence, antagonist mode; stronger effect = lower value. max response, negative = inhibition, %. 360,000 tested, 2.5% active. AID 652054; in the data active = max response below about -50%; inconclusive = no clear call, values can overlap the other calls; note: % is set by controls: 0 for no effect and ±100 for the full control effect
#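 Cells plated overnight at 1500 cells/well, then exposed to library compounds with dopamine controls for 90 minutes at 37 degrees C. DiscoveRx reagent added for 30–60 minutes at room temperature; luminescence read, quantitative HTS format.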
# D1 ag = activates the human D1 dopamine receptor. P21728. HEK293 T-REx D1 cells, calcium flux, agonist mode. activation, % at 2 µM. 360,000 tested, 1% active; in the data active = activation above about 30%; note: 0% is about no effect
#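 Inducible HEK293 T-REx D1 cells, force-coupled to calcium signalling, were plated at 4000 cells/well with tetracycline and held overnight at 30 C. After no-wash calcium dye loading, compound-evoked calcium rise over 180 s flagged agonists.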
# D1 PAM = potentiators of human D1 dopamine receptor | P21728 | HEK293 TREx D1 cells, calcium flux, dopamine EC20 potentiation | potentiation, % at 10 µM | 360,000 tested, 0.036% active | AID 504651; in the data active = potentiation above about 30%; note: 0% is about no effect
# * hit, by the source's call; ? = inconclusive; . = not tested or not shown; ! = not confirmed by another sample.
SMILES,DRD3 agonist,D1 antagonist,D3 antag,D1 ag,D1 PAM
COc1ccc(Cl)cc1Nc1ccc2cc(S(=O)(=O)N3CCCCC3)ccc2n1,0,-10,.,2,-3
O=C(Nc1ccc2c(c1)OCCO2)C(CCc1ccccc1)N(Cc1ccccc1)Cc1ccccc1 (configuration not stated),-2,.,0,.,.
CCSc1nnc(NC(=O)Cc2ccc(OC)c(OC)c2)s1,4,-33*,34,2,-9
O=C(NNC(=S)Nc1ccc(Br)cc1Cl)c1ccncc1,4,-15,-29,5,0
COc1ccc(CNC(=O)C2CCN(c3nc4ccccc4[nH]3)CC2)c(OC)c1,-4,4,.,1,-2
CC1CN(CC(=O)Nc2ccc(S(N)(=O)=O)cc2)CC(C)O1 (configuration not stated),-2,-2,-11,1,-2
Cc1cccc(OCCC(=O)NCC(c2ccccc2)N(C)C)c1 (configuration not stated),-5,4,-60*,3,-2
NC(=O)COc1cccc2cccnc12,11,-79*,-15,0,-10
O=C(NCCCO)C(=O)NCC(c1ccc2c(c1)OCO2)N1CCOCC1 (configuration not stated),-17,-7,.,1,-5
O=C(Cn1c(=O)oc2ccccc21)NCc1ccc(Cl)cc1,4,4,.,2,2
Cc1cc(C)cc(N2CCn3c2nc2c3c(=O)n(Cc3c(F)cccc3Cl)c(=O)n2C)c1,-5,-31*,.,0,0
CC(=C\C(=O)O)/C(=C/c1ccccc1)C(=O)O,-3,-14,11,-1,-1
N#C/C(=C(\O)c1cc(Cl)sc1Cl)c1nc2ccccc2[nH]1,-7,-19,18,35*,-7
Cc1ccc(NC(=O)CCC(=O)N2Cc3ccccc3Oc3ncccc32)cc1F,1,-11,.,4,-2
CCOC(=O)[C@]12CCCC=C1N(Cc1ccco1)C(=O)[C@H](CC(=O)N1CCCC1)C2,0,.,-17,.,.
COc1ccc(N2CCN(S(=O)(=O)CCNC(=O)COc3ccccc3F)CC2)cc1,5,-6,.,-1,3
COc1ccc(C)cc1NC(=O)CCN1CCCC1,-8,-1,0,1,-3
Cc1ccc(Cl)cc1-c1cc(C(=O)NCc2ccccc2)[nH]n1,-14,.,-51*,.,.
CSc1nnc(C)c(/C=C/Nc2ccc(Cl)cc2)n1,4,-6,0,80*,-1
CC(C)(C)c1ccc(-n2ncc3c2CCCC3NC(=O)CN2CCOC2=O)cc1 (configuration not stated),8,-42*,10,7,-7
O=C(CSc1nc(=O)n(Cc2ccccn2)c2c1CCC2)Nc1ccccc1,-1,-12,.,2,-6
COc1ccc(NCc2cccn2-c2nnc(N3CCCCC3)s2)cc1OC,6,-6,.,2,0
Cc1cc(C(=O)CSc2nc(N)cc(=O)[nH]2)c(C)n1CCc1ccc(F)cc1,4,3,9,4,2
CCOC(=O)C1CCCN(c2nc3ccccc3nc2C(C#N)C(=O)OCCOC)C1 (configuration not stated),-4,3,1,3,2
CCn1c(CN2CCCCC2)nc2cc(NC(=O)c3cc(OC)c(OC)c(OC)c3)ccc21,-11,5,.,1,0
SMILES,DRD3 agonist,D1 antagonist,D3 antag,D1 ag,D1 PAM
CSc1ccc(C(=O)C2CCCN(C(=O)Cn3cnnn3)C2)cc1 (configuration not stated),0,-10,-7,1,6
CCOC(=O)c1c(NC(=O)CN2C(=O)C(=O)N(C(C)C)C2=O)sc(C)c1CC,0,-14,5,6,-14
O=S(=O)(NC1CCCC(NS(=O)(=O)c2c(F)cccc2F)C1)c1ccc2c(c1)OCCO2 (configuration not stated),.,-6,.,0,-2
COc1ccc(OCc2ccc(C(=O)NN)cc2)cc1,-10,-42*,-21,1,1
O=C1Nc2ccccc2Oc2cc(Oc3ccc(Cl)cc3)ccc21,17,-21,.,4,-1
CCOC(=O)c1cccc(NC(=O)CC(c2ccc(F)cc2)N2Cc3ccccc3C2=O)c1 (configuration not stated),-18,-1,.,1,1
CC(C)(c1cc(Br)c(O)c(Br)c1)c1cc(Br)c(O)c(Br)c1,30*,.,0,27,-3
COc1cc(C2c3c(oc4ccccc4c3=O)C(=O)N2Cc2ccc(C)cc2)ccc1O (configuration not stated),5,11,.,1,-5
CC1CCN(CCCNC(=O)c2coc3nc4ccccc4nc23)CC1,-1,-4,-78*,0,-4
O=C(Cc1ccccc1)Nc1ccc(N2CCN(Cc3ccccc3F)CC2)cc1,-3,6,-52*,2,-6
COc1cc(/C=C2\SC(=S)N(NC(=O)c3cccc(O)c3)C2=O)ccc1O,-15,8,-22,110*,-2
COc1cccc(NC(=O)c2sc3nc(C)c(C(=O)Nc4ccc(C)cc4C)c(-c4ccccc4Cl)c3c2N)c1,-17,-31*,.,10,0
Cc1nc(Cl)c2c(n1)NC1=C(O2)C(=O)CCC1,3,-11,8,38*,-8
CCNC(=O)C1=C(O)c2sccc2N(C)S1(=O)=O,-5,19,7,-1,9
CC(=O)c1ccc(Nc2ccc(-c3ccccc3F)nn2)cc1,14,-7,2,2,-3
COc1ccc(N2CCN(C(=O)CCS(=O)(=O)c3cc4c(cc3Cl)NC(=O)CO4)CC2)cc1,-6,-64*,.,-2,-1
O=C(Nc1ccccc1O)c1cc2cc(Br)ccc2oc1=O,-1,-5,-25,2,0
CCOC(=O)C1CCCN(C(=O)c2ccc3c(c2)NC(=O)C(N2CCOCC2)S3)C1 (configuration not stated),3,-31*,7,0,-1
CCOC(=O)C1CCCN(CCC(=O)Nc2ccc(Br)c(C)c2)C1 (configuration not stated),-9,18,-54*,10,-2
O=C(NCCCN1CCCC1=O)C(=O)Nc1cccc(F)c1,-4,-44*,9,7,-6
COc1ccc(Br)cc1[C@H]1[C@@H]2C=CCC[C@@]2(C)C(=O)N1Cc1ccccc1,-36,5,-55*,9,-4
CNC(=O)C1CCN(Cc2cc3ccccc3n2Cc2ccccc2C)CC1,-13,25,.,6,-2

# Screens from PubChem.
